# In PubChem BioAssay AID488890 (Southern Research Specialized Biocontainment Screening …, 2010):
# In all, about 320,000 compounds went through this assay and about 1,300 (0.41%) were called active. Inconclusive results (about 3%) are left out. How the calls were made is not given here. The list is a sample of the results. Potency and affinity values are given separately.
# Assay: growth inhibition of non-replicating M. tuberculosis (AID 488890);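 further: plate controls were DMSO cells for no effect and high antibiotic wells for full effect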
# Details: Mycobacterium tuberculosis non-replicating, at 25 µM, stronger effect = higher value
row,SMILES,inhibition [%]
1,COC(/C=C/Nc1ccc(C)c(C)c1)=C(C#N)C#N,-13.9
2,COc1cccc(CNCC(O)(c2ccc(Cl)cc2)c2ccc(Cl)cc2)c1,31.2
3,Cc1ccc(C(=O)N(Cc2ccccc2)C(C)(C)C)cc1C,14
4,CC(=O)Nc1ccc(NC(=O)CSc2nnc(-c3ccc4c(c3)OCO4)o2)cc1,14.8
5,CCCC(c1nnnn1CCc1ccccc1)N1CCC(C(N)=O)CC1 (centres undefined),8.84
6,O=C(N/N=C/c1cccnc1)c1cccc(NC(=O)c2ccccc2Cl)c1,-2.18
7,CCN(C(=O)c1c(-c2ccccc2)noc1C)c1ccccc1,-7.88
8,COc1ccc(CC(=O)Nc2cc(C)on2)cc1OC,-12.5
9,COc1ccc(C(=O)Nc2cc(C(=O)O)cc(C(=O)O)c2)cc1Cl,1.97
10,Cc1sc(NC(=O)C2CC=CCC2C(=O)O)c(C(=O)OC(C)C)c1C (centres undefined),24.5
11,C=CCn1c(=O)c(C(=O)Nc2ncccc2O)c(O)c2ccccc21,27.2
12,CC(C)Cn1c(=O)c(C(=O)Nc2cnccn2)c(O)c2ccccc21,-0.18
13,CCn1c(=O)c(C(=O)Nc2ccccc2)c(O)c2ccccc21,23
14,C=CCn1c(=O)c(C(=O)Nc2ccc(C)cc2)c(O)c2ccccc21,-32
15,C/C(=N\OCC(=O)OCC(=O)Nc1cc(S(C)(=O)=O)ccc1Cl)c1ccc2c(c1)OCO2,7.45
16,Cc1ccccc1NC(=O)c1ccc(Cl)c(NC(=O)c2cccnc2)c1,-8.32
17,C[C@H](NC(=O)OC(C)(C)C)c1nnc(SCC(=O)Nc2cccc(Cl)c2)o1,16.3
18,O=C(COc1ccccc1)N=C1SC2CS(=O)(=O)CC2N1c1cccc(F)c1 (centres undefined),1.19
19,CCN(CC)C(=O)Oc1ccc2c(=O)c(-c3ccccc3)coc2c1,62.3
20,Cc1oc2cc(OC(C)C(=O)O)ccc2c(=O)c1Oc1ccccc1 (centres undefined),-10.2
21,CCOc1ccc2c(=O)c(Oc3ccccc3)c(C)oc2c1,57
22,CC(C)Oc1ccc2c(=O)c(-c3ccccc3)coc2c1,22.2
23,CC(=O)Oc1ccc2c(=O)c(-c3ccccc3)coc2c1,15.7

row,SMILES,inhibition [%]
1,COc1ccc2c(=O)c(-c3ccccc3)coc2c1,12.5
2,CCc1c(C)c2ccc(OCC(N)=O)cc2oc1=O,10.3
3,CCCOc1ccc2c(C)c(CC(=O)OC)c(=O)oc2c1,3.51
4,CCN(CC)C(=O)CN(c1ccc(Cl)cc1)S(=O)(=O)c1ccccc1,3.57
5,NS(=O)(=O)c1ccc(NC(=O)c2cccc(Cl)c2)cc1,-6.52
6,Cc1ccc(SCCC(=O)Nc2ccccc2C(=O)NC2CCCCC2)cc1,-25.9
7,Cc1cc(C)c(NC(=O)CN(C)S(=O)(=O)c2ccc3c(c2)n(C)c(=O)c(=O)n3C)c(C)c1,-2.46
8,C=CCN1CC(O)=C(c2ccccc2)C1=N,-5.76
9,CN(C)C(=O)CSc1nnc(-c2cccnc2)n1-c1ccccc1,-19.8
10,Cc1ccc2ncnc(Nc3ccc(C)c(C)c3)c2c1,17.8
11,Cc1ccc(-c2nnc(COC(=O)c3ccco3)o2)cc1,60.2
12,CC(=NNC(=O)CSc1nc2ccccc2o1)c1ccco1,13.5
13,O=C(OCC#CCSc1nnc(-c2cccc3ccccc23)o1)c1cc2ccccc2o1,71.3
14,NC(=O)CSc1nnc(-c2ccncc2)o1,1.06
15,O=C(CSc1nc2ccccc2o1)N1CCN(C(=O)c2ccco2)CC1,7.29
16,COc1ccc(-c2nnc(SCC(=O)c3cccs3)o2)cc1,63.8
17,O=C(COC(=O)c1ccco1)Nc1nnc(-c2ccccc2)o1,4.16
18,O=C(OCc1nnc(-c2ccccc2)o1)c1ccco1,76.9
19,N#Cc1ccc(-c2ccc(F)cc2)nc1Oc1ccccc1,2.75
20,Cc1onc(-c2c(Cl)cccc2Cl)c1C(=O)NNc1ccccc1,77.8
21,CCC(CC)c1nnc(NC(=O)CS(=O)(=O)c2ccccc2)s1,-1.72
22,COCCOC(=O)c1c(NC(=O)CN2CCCc3ccccc32)sc(C(N)=O)c1C,22.6
23,COc1ccc(N(CC(=O)NC2CCCC2)C(=O)c2ccc(N3CCCCC3)nc2)cc1,11

row,SMILES,inhibition [%]
1,Cc1cccnc1NC(=O)c1cc2ccccc2oc1=O,66.8
2,CC(C)c1nnc(NC(=O)c2cc3ccccc3o2)s1,-9.61
3,COCc1nnc(NC(=O)c2cc3ccccc3o2)s1,8.81
4,CCCc1nnc(NC(=O)c2cc3ccccc3o2)s1,16.7
5,Cc1nnc(NC(=O)c2cc3ccccc3o2)s1,16.8
6,O=C(NNC(=O)c1cc2cc(Br)ccc2oc1=O)c1ccc(O)cc1O,23.6
7,c1cc2c3c(cccc3c1)NC(c1ccc3c(c1)OCO3)N2,12.1
8,CC1(C)Cc2c(c(-c3ccccc3)nc(N3CCOCC3)c2C(N)=O)CO1,0.34
9,CCCOc1ccc(-c2c(C(=O)N/N=C/c3ccc(OCC)cc3)nnn2-c2nonc2N)cc1,8.95
10,COc1ccc(NC(=O)CSc2ccc3nnc(-c4ccccn4)n3n2)cc1OC,-12
11,COc1ccc2[nH]c(CN3CCC(CO)(CCOc4ccccc4)CC3)c(C)c2c1,48.7
12,Cc1nn(C)cc1CN1CCC(CO)(CCOc2ccccc2)CC1,-0.6
13,COc1ccc(OC)c(C(=O)NC2CCSc3ccccc32)c1 (centres undefined),3.7
14,O=C(Nc1cccc(NC(=O)C2CC3CCCC(C2)C3=O)n1)C1CC2CCCC(C1)C2=O (centres undefined),28.2
15,Cc1ccc(N=c2ssnc2Cl)cc1,77.3
16,Cc1cc(Cl)ccc1N=c1ssnc1Cl,19.9
17,Cn1nc(C(=O)NCc2cccs2)c2ccccc2c1=O,40.9
18,Cc1c(C(=O)O)sc2ncn(C)c(=O)c12,-3.22
19,COC(=O)c1sc2ncn(-n3c(C)ccc3C)c(=O)c2c1C,5.25
20,Cc1cc(C)n2nc(S(=O)(=O)NC(C)(C)C)nc2n1,-0.21
21,COc1cccc(NS(=O)(=O)c2nc3nc(C)cc(C)n3n2)c1,-24.1
22,COc1ccc(OCC(=O)N(C)CC2COc3ccccc3O2)cc1 (centres undefined),27.1
23,COCc1nnc(NC(=O)c2cccc(NC(=O)C(C)C)c2)s1,-15.2

row,SMILES,inhibition [%]
1,Cc1ccc(C(=O)N/C(=C\c2cccc([N+](=O)[O-])c2)C(=O)NC(Cc2ccccc2)C(=O)O)cc1 (centres undefined),4.43
2,Cc1ccc(N/C(N)=N/c2nc(C)cc(C)n2)cc1,7.73
3,CC(=O)Nc1ccc(N/C(N)=N/c2nc(C)cc(C)n2)cc1,-1.18
4,CC(C)(C)c1ccc(C(=O)NNC(=O)c2ccc(Cl)cc2)cc1,-14.5
5,CC(C)(C)NC(=O)C(=O)NNC(=O)c1ccccc1,10.8
6,O=C(CCC(=O)c1ccc(Br)cc1)Nc1cccnc1,40.4
7,CCN(CC(=O)NC(C)C)C(=O)[C@@H](NC(=O)c1ccco1)C(C)C,-7.65
8,CCCC(O)(CCC)C(=O)NNc1ccccc1,23.3
9,CCCCC(O)(CCCC)C(=O)NNc1ccccc1,36.2
10,Cc1ccc(-c2nnc(SCC(=O)NCC3CCCO3)n2C)cc1 (centres undefined),-16.4
11,O=C(Nc1nnc(-c2ccc(Cl)cc2)o1)Nc1ccccc1Cl,-7.45
12,Cc1ccccc1C(=O)Nc1nnc(-c2ccncc2)o1,30.5
13,O=C(Nc1nnc(-c2ccc(Cl)cc2)o1)c1ccc(N2C(=O)CCC2=O)cc1,-7.34
14,O=C(Nc1nnc(-c2ccc(Cl)cc2)o1)NC1CCCCC1,-11.6
15,O=C(Nc1nnc(-c2ccc(Cl)cc2)o1)Nc1ccccc1F,11.3
16,NC(=O)c1oc2ccccc2c1NC(=O)c1nc2ccccc2s1,5.47
17,Cc1ccnc2nc(C(=O)Nc3nnc(-c4ccc(Cl)cc4)o3)nn12,2.05
18,CC(C)(C)C(=O)Nc1nnc(-c2ccncc2)o1,1.94
19,COCCN(C(=O)CSc1nc2ccccc2o1)c1c(N)n(Cc2ccccc2)c(=O)[nH]c1=O,10.9
20,Cc1ccc(NC(=O)CCCCCCCCCCC2COCCO2)c(C)c1 (centres undefined),-9.85
21,CN(C(=O)COC(=O)c1ccc(Br)c(S(=O)(=O)N2CCOCC2)c1)C1CCCCC1,11.1
22,Cc1cc(-c2nnco2)c(C)n1-c1ccccc1,11.1
23,O=C1NC2(CCCCCC2)C(=O)N1Cc1ccc([N+](=O)[O-])cc1,-2

row,SMILES,inhibition [%]
1,O=C1C(=O)N(CCN2CCOCC2)C(c2ccccc2F)/C1=C(\O)c1ccc(S(=O)(=O)N2CCOCC2)cc1 (centres undefined),2.92
2,O=C(COc1ccccc1)N/N=C/c1sc(=O)n(Cc2cccc(C(=O)O)c2)c1Cl,-0.36
3,CC[C@H](C)C(C(=O)N1CCN(C(=O)OC(C)(C)C)CC1)n1cc(C(CC(C)C)NC(=O)OC(C)(C)C)nn1 (some centres undefined),10.5
4,CCOC(=O)c1ccc(CNC(=O)Cn2nnc(-c3cccc(C)c3)n2)o1,4.91
5,Cc1ccccc1NC(=O)COC(=O)CCSc1ccccc1,61.5
6,CCOc1ccc(C(=O)n2cc(C(=O)OC)c3ccccc32)cc1,24.8
7,O=C1CCc2cc(S(=O)(=O)NCc3ccc(F)cc3)cc3c2N1CCC3,22.8
8,COc1ccc(CNC(=O)CSc2ncn[nH]2)cc1OC,-3.59
9,COC(=O)c1ccc(NC(=O)CN2CCN(S(=O)(=O)c3cc(Cl)ccc3OC)CC2)cc1,54.1
10,CN1CCc2c(sc(NC(=O)c3ccco3)c2C(N)=O)C1,0.26
11,COC(=O)c1sc(NC(=O)c2ccco2)c(C#N)c1C,16.9
12,COC(=O)c1c(NC(=O)Cc2ccccc2)sc2c1CCN(C(C)C)C2,-13.3
13,COC(=O)c1c(NC(=O)c2ccco2)sc2c1CCN(C(C)C)C2,2.92
14,COC(=O)c1sc(NC(=O)c2c(OC)cccc2OC)c(C#N)c1C,-6.6
15,CN1CCc2c(sc(NC(=O)c3ccc(C(=O)c4ccccc4)cc3)c2C(N)=O)C1,-13.4
16,COc1ccc(/C(C)=N/OCC(=O)N=Nc2c(O)[nH]c3ccccc23)cc1,-24.1
17,CCC(C)NC(=O)/C=C/c1cccs1 (centres undefined),59.1
18,COc1ccc(CNC(=O)N2CCN(c3ccccc3OC)CC2)cc1,1.13
19,O=C(CCc1nc2ccccc2c(=O)[nH]1)Nc1nnc(SCc2ccc(F)cc2)s1,-4.81
20,O=C(Cc1ccccc1)c1ccccc1C(=O)N1CCCCC1,9.16
21,O=C(Nc1ccc(Cl)cc1)Nc1nnc(-c2ccncc2)s1,16.2
22,O=C(Nc1ccc(Cl)c(Cl)c1)Nc1nnc(-c2ccncc2)s1,68.9
